Shown is part of a subset that was picked to be rich in hits.
HT1080NT lethal: kills 2HG-producing HT-1080-NT fibrosarcoma cells | HT-1080-NT fibrosarcoma viability, CellTiter-Glo ATP luminescence, 48 h | Potency, µM (series often up to 46.1 µM), for the others: at the top dose activity, negative = less viability, most hits filed as cytotoxic | 360,000 tested, 1.6% active | AID 686970;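 note: NT is the 2HG producing partner of a matched IDH1 knockdown line; potency is the fitted concentration of half-maximal effect; 0% = DMSO-treated cells and -100% = media-only wells without cells; nearly all actives have a fitted effect of over 55% in size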
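Viability by CellTiter-Glo luminescence after 48 h compound exposure at 37C of HT-1080-NT cells (750/well, RPMI, 5% FBS). % activity scaled between DMSO wells and medium-only wells, then curve-fitted and categorized by curve class.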
12-LOX inh: ALOX12 (human) lipoxygenase inhibition. purified 12hLO, xylenol orange hydroperoxide absorbance. P18054. 580,000 tested, 1.1% active. Potency, µM (doses to about 108 µM), without a hit: at the highest dose activity change, negative = inhibition, actives largely listed as inhibitors; note: potency is the fitted concentration of half-maximal effect
Target sequence (P18054 whole entry, looked up): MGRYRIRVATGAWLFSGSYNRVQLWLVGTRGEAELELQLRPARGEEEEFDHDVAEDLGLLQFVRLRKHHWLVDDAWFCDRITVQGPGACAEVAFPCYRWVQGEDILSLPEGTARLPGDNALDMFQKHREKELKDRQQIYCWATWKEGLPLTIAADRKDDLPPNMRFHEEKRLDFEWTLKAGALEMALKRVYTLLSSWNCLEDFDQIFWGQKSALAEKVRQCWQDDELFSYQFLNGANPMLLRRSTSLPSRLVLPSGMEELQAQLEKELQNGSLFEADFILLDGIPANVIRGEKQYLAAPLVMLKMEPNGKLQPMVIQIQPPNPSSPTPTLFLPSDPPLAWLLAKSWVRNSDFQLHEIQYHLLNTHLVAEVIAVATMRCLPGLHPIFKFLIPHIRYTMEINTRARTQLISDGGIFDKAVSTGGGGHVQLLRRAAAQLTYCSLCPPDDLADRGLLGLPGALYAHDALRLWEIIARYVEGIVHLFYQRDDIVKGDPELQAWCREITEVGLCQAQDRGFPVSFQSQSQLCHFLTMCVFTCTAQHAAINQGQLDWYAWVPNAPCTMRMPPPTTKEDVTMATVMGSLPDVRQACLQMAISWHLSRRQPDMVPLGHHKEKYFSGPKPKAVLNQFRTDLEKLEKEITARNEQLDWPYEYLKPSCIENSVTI
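Purified human 12hLO at 150 nM in 25 mM Hepes, 0.01% Triton X-100, pH 7.0, preincubated 15 min at room temperature with compound. Reaction started with 40 uM arachidonic acid, 30 min at room temperature. Hydroperoxide measured by Fe-xylenol orange, 573/405 nm absorbance ratio.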
IL-1B inflam inh: inhibitors of inflammasome signaling (IL-1 beta secretion); THP-1 LPS/ATP IL-1B secretion, AlphaLISA, 16 h; hits give low values; activity change, % at 57.5 µM; 360,000 tested, 4.7% active; AID 743279; in the data active = activity change below about -50%; inconclusive = mostly about -30% to -49%
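THP-1 cells pretreated 1 hr with compounds (up to 57.5 uM final), then stimulated with LPS (250 ng/mL final) plus ATP (1.25 mM final); secreted IL-1B measured by AlphaLISA after 16 hr, decreased signal indicating inhibition.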
TDP1 cell CPT: DT40-hTDP1 cell growth loss with CPT | 420,000 tested, 12% active | chicken DT40 Tdp1-/-;hTDP1 cells + 20 nM CPT, ATP luminescence, 48 h | Potency, µM (top dose mostly 46.2 µM), inactives show at the top dose activity change, negative = growth inhibition, usual class: inhibitors; note: potency is the fitted concentration of half-maximal effect; nearly all actives have a fitted effect of over 55% in size
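Chicken DT40 Tdp1-/- cells stably complemented with human TDP1 were seeded at 400 cells/well in medium containing 20 nM camptothecin, exposed to pin-transferred compounds, and grown at 37 °C for at least 48 hr. Viability was read as ATP luminescence.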
HT1080 IDH1KD tx: kills HT-1080 cells with IDH1 knockdown | 360,000 tested, 2% active | Potency, µM (series often up to 46.1 µM), for the others: at the highest dose activity, negative = toxicity, most hits filed as cytotoxic | HT-1080 IDH1 knockdown viability, ATP luminescence, 48 h;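 note: potency is the fitted concentration of half-maximal effect; 0% = DMSO wells and -100% = cell-free medium wells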
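CellTiter-Glo luminescence after 48 h compound exposure at 37 degrees C of IDH1-knockdown HT-1080 cells in 5% FBS RPMI. %Activity scaled between DMSO wells and cell-free media wells, with curves fitted and assigned curve classes.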
DT40 TDP1 no CPT: qHTS for Inhibitors of human tyrosyl-DNA phosphodiesterase 1 (TDP1): qHTS in cells in absence of CPT; DT40 Tdp1-/- hTDP1 cells, no CPT, ATP luminescence, 48 h; Potency, µM (series often up to 46.2 µM), inactives show at the top dose activity change, negative = growth inhibition, actives largely listed as inhibitors; 420,000 tested, 15% active; note: potency is the fitted concentration of half-maximal effect; nearly all actives have a fitted effect of over 55% in size
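No-CPT arm: Tdp1-/-;hTDP1 DT40 cells (400/well) plus compounds, incubated ≥48 hr at 37 °C. Readout CellTiter-Glo luminescence.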
The depositor's hits bear a star; [ ] = dose if it differs, or a comment. Unless noted, calls come from the whole dose curve; as a rule, active = well fitted curve in the direction sought with a large enough effect; inconclusive = small, poorly fitted or top-dose-only effect, or another doubt; inactive = no such curve, though single readings can be large; an effect the other way counts as inactive or inconclusive. Unless noted, % is set by controls: 0 for no effect and ±100 for the full control effect.

For CCCNC(=O)CSc1nc(-c2ccc(OC)cc2)cc(C(F)(F)F)n1 the results were 12-LOX inh 27%, TDP1 cell CPT inconclusive and DT40 TDP1 no CPT inconclusive.
Screening Cc1ccc(/C=C2/NC(=O)N(Cc3ccccc3)C2=O)s1 returned HT1080NT lethal -3%, 12-LOX inh -2%, IL-1B inflam inh -14, TDP1 cell CPT inconclusive, HT1080 IDH1KD tx -2% and DT40 TDP1 no CPT -19%.
COC(=O)C1=C(C)N(C)C(=O)NC1c1ccc(Br)o1 (stereo not drawn) was read as 12-LOX inh -83%.
Screening Cc1[nH]nc2nc(SCC(=O)NCCC3=CCCCC3)n(-c3ccc(Br)cc3)c(=N)c12 returned HT1080NT lethal 21µM*, 12-LOX inh -16%, IL-1B inflam inh -4, TDP1 cell CPT 12µM*, HT1080 IDH1KD tx inconclusive and DT40 TDP1 no CPT 8.2µM*.
Screening COc1ccc(-c2cc3c(c4c2ccn4C)C2CCC3C2)cc1OC (stereo not drawn) returned HT1080NT lethal inconclusive, 12-LOX inh -37%, IL-1B inflam inh -23, TDP1 cell CPT inconclusive, HT1080 IDH1KD tx -27% and DT40 TDP1 no CPT 26µM*.
For CC(C)C(c1nnnn1Cc1ccccc1)N(Cc1ccco1)Cc1cccs1 (stereo not drawn) the results were HT1080NT lethal -13%, 12-LOX inh 4%, IL-1B inflam inh -10, TDP1 cell CPT inconclusive, HT1080 IDH1KD tx -30% and DT40 TDP1 no CPT 21µM*.
Screening CC1(C)CC(=O)c2sc(NC(=O)CCS(=O)(=O)c3ccccc3)nc2C1 returned HT1080NT lethal -21%, 12-LOX inh 36%[57.4 µM], IL-1B inflam inh -82*, TDP1 cell CPT 3.3µM*, HT1080 IDH1KD tx -29% and DT40 TDP1 no CPT 5.8µM*.
COC(=O)c1ccc(N(C(=O)CNC(=O)c2ccco2)C(C(=O)NC2CCCC2)c2ccco2)cc1 (stereo not drawn) was read as HT1080NT lethal -5%, 12-LOX inh 72%[57.4 µM], IL-1B inflam inh 7, TDP1 cell CPT inconclusive, HT1080 IDH1KD tx 0% and DT40 TDP1 no CPT 23µM*.
CCCC(=O)N1CCN(c2nc3ccc(Cl)cc3s2)CC1 was read as HT1080NT lethal -3%, 12-LOX inh -2%, IL-1B inflam inh -8, TDP1 cell CPT inconclusive, HT1080 IDH1KD tx 4% and DT40 TDP1 no CPT inconclusive.
Screening CC(c1cccs1)N(C)Cc1cccn1C (stereo not drawn) returned 12-LOX inh 74%[176 µM].
Cc1nc2ccccn2c(=O)c1Cc1nnc(SCC(=O)Nc2ccccc2)n1C was read as 12-LOX inh 1%.
For COCCN(Cc1ccccc1F)Cc1cc2c(cc1OC)OCO2 the results were 12-LOX inh 38%.
Cc1cc(C)c(N2C(=O)CC(Sc3ccccc3N)C2=O)c(C)c1 (stereo not drawn) was read as HT1080NT lethal inconclusive, 12-LOX inh -5%, IL-1B inflam inh 33, TDP1 cell CPT 16µM*, HT1080 IDH1KD tx inconclusive and DT40 TDP1 no CPT 7.3µM*.
For COc1ccc(C(NC(=O)C2CCN(Cc3ccc(Oc4ccccc4)cc3)CC2)c2ccccn2)cc1 (stereo not drawn) the results were HT1080NT lethal 15µM*, 12-LOX inh -16%, IL-1B inflam inh inconclusive, TDP1 cell CPT 16µM*, HT1080 IDH1KD tx 23µM* and DT40 TDP1 no CPT 16µM*.
For CCCc1nc2ccccc2c(C(=O)OCC(=O)NC(C)C(C)C)c1CC (stereo not drawn) the results were 12-LOX inh 6%.
For CC1(CCc2ccc3c(c2)OCO3)NC(=O)c2ccccc2N1 (stereo not drawn) the results were HT1080NT lethal inconclusive, 12-LOX inh 0%, IL-1B inflam inh -14, TDP1 cell CPT 23µM*, HT1080 IDH1KD tx inconclusive and DT40 TDP1 no CPT inconclusive.
Screening CCOCCCNC(=O)c1cc2cc(S(=O)(=O)N(C)C)ccc2n1CC returned 12-LOX inh 1%.
